# Assay results reported in PubChem BioAssay (NCI).
# This is part of a sample that, as a whole, favours compounds with a hit. Of some 83,000 tested, about 20% had one in any assay.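 Activity criterion: percent growth below 10, measured after cells in 96-well plates were exposed to a single compound concentration for 48 hours.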 Unmarked numbers belong to inactive results. The source made the active and inactive calls.
# System: SR leukemia
# Experiment: NCI-60 one-dose screen, 48 h (100 = growth as untreated, 0 = no growth, -100 = all killed)
# Details: 10 µM unless noted
# Protocol: Growth inhibition of the SR human tumor cell line is measured as a screen for anti-cancer activity. Cells are grown in 96 well plates and exposed to the test compound for 48 hours. Compounds are tested at a single concentration, which is 10^-5 M for most compounds. The reported endpoint is percent growth (GI% or GIPRCNT), where numbers from 0 - 100% represent growth inhibition, and numbers from -100% - 0 represent cell death. For example, a value of 40 represents 60% growth inhibition. A value of 0 means no net growth occurred over the course of the experiment. A value of -40 indicates 40% of cells at the beginning of the experiment died by the end of the experiment. A value of -100 means all cells are dead at the end of the experiment.
# NCI-60 Human Tumor Cell Lines Screen was performed using the standard one-dose NCI protocol, which is described in more detail at https://dtp.cancer.gov/discovery_development/nci-60/default.htm.
# Compounds with GIPRCNT values below 10 were considered active. Activity score was based on GIPRCNT using the following formula: […]
# Score is 0 for GIPRCNT values of 100 or above, 50 for GIPRCNT values of 0, and 100 for GIPRCNT values of -100.
row,SMILES,growth
1,N#Cc1c(O)c2c(c(O)c1C#N)C(=O)c1ccccc1C2=O,15.4%
2,COc1cc(/C=C2\C(=O)N(c3c(Cl)cccc3Cl)c3ccccc32)cc(OC)c1O,3.84% (active)
3,CN(C)c1ccc(/C=C(\C#N)c2cc3ccccc3n2C)cc1,22%
4,CSc1ccc(OC(C)=O)cc1C,95.7%
5,C[C@@H](Oc1cc(-c2cnn(C3CC4(CNC4)C3)c2)cnc1N)c1c(Cl)ccc(F)c1Cl,-24.6% (active)
6,CCCCCCCC/C=C\CCCCCCCCOc1cccc(CC(=O)NCC[N+]2(C)CCCCC2)c1,34.7%
7,CN1CCn2c(c(Sc3ccc(C(=O)NO)cc3)c3ccccc32)C1=O,0.516% (active)
8,O=c1nc(NO)[nH]c(=O)n1Cc1ccccc1,107%
9,O=c1[nH]c(=O)n(Cc2ccc(F)cc2)cc1F,93.5% [50 µM]
10,CC1(C)N=C(N)N=C(N)N1c1cccc(OCCOc2cccc([N+](=O)[O-])c2)c1,15.9%
11,Cc1nc2nc(C(F)(F)F)[nH]c2nc1C,111%
12,CNc1ccc(Br)cc1-c1n[nH]c(=O)[nH]c1=O,103%
13,Cc1ccc(C(=O)Nc2ccccc2N)cc1,68%
14,COc1cc(CNCCN2C(=O)c3ccc4c5c(ccc(c35)C2=O)C(=O)N(CCNCc2cc(OC)c(OC)c(OC)c2)C4=O)cc(OC)c1OC,0.859% (active)
15,O=C1CC(c2ccsc2)c2snc(-c3ccc(Cl)cc3)c2N1 (stereo not given),20.9%
16,CCCN1CCN(c2ccc3nc(-c4ccc5nc(-c6ccc(C(F)(F)F)cc6)[nH]c5c4)[nH]c3c2)CC1,-35.5% (active)
17,COc1ccc(Cn2c(Br)c3c(c2-c2cc(OC)c(OC)c(OC)c2)CCc2sc(N)nc2-3)cc1,4.41% (active)
18,Cn1c2c(cc(S(=O)(=O)c3ccccc3)c1=O)CCc1c-2cnn1-c1cccc(Cl)c1,77.6%
19,COc1ccc(/C=N/NC(=O)c2cnn(CC(O)Cc3ccccc3)c2N)cc1OC1CCCC1 (stereo not given),88.7%
20,CSc1nnc(-c2sc3nnc(-c4ccccc4)c(-c4ccccc4)c3c2O)o1,62.5%

row,SMILES,growth
1,O=c1oc2ccccc2cc1-c1csc(N=Nc2c(O)[nH]c3ccc(Cl)cc23)n1,102%
2,Nc1cc(Br)c(-c2nnc(CCC(=O)c3nc4ccccc4[nH]3)o2)c(Br)c1,18.5%
3,O=C1C(Br)=C(c2ccccc2)C(=O)C(Br)=C1c1ccccc1,71.1%
4,COc1ccc2nc(-n3nc(C)cc3C)c(-n3nc(C)cc3C)nc2c1,95%
5,CCN1CCN(c2nc3ccccc3c3c(=O)c4cc(F)ccc4sc23)CC1,0.85% (active)
6,C=C1CC[C@@H]2[C@@](C)(CCC[C@]2(C)C(=O)O)[C@@H]1CC[C@H](CO)CCO,85.2%
7,COc1ccc(C(=O)C2=CC(=O)C(=O)C2)cc1OC,94.3%
8,CC1CCCCN1S(=O)(=O)c1ccc(CN=C=S)cc1 (stereo not given),5.92% (active)
9,O=[N+]([O-])c1cc2c(cc1Br)C1C(C3C2C(Cl)(Cl)C(Cl)=C(Cl)C3(Cl)Cl)C(Cl)(Cl)C(Cl)=C(Cl)C1(Cl)Cl (stereo not given),80.2%
10,COc1ccc(OC)c(C2C(C#N)=C(N)Oc3cc(O)ccc32)c1 (stereo not given),80%
11,O=C(COc1ccc(/C=C2\CSc3ccccc3C2=O)cc1)c1ccc(Cl)cc1,93.1%
12,COc1ccc(/C=C2\CN(Cc3cn(CCCNc4ccnc5cc(Cl)ccc45)nn3)C/C(=C\c3ccc(OC)c(OC)c3)C2=O)cc1OC,-11.8% (active)
13,O=c1onc(-c2ccccc2)c2ccccc12,101%
14,NC(=O)c1cccc(-n2ccc3cc(NC(=O)Nc4ccc(Cl)c(Cl)c4)ccc32)n1,45.5%
15,Fc1c[c-]c(-c2ccccn2)c(F)c1.Fc1c[c-]c(-c2ccccn2)c(F)c1.[Cl][Pt+].[Cl][Pt+].c1ccc([PH+](C[PH+](c2ccccc2)c2ccccc2)c2ccccc2)cc1,19.7%
16,COc1ccc(Sc2ccc3[nH]c(=O)nc(N)c3c2)cc1,87.1%
17,Cc1ccc(S(=O)(=O)N2CCc3ccc(O)c4c3C2CCc2ccccc2-4)cc1 (stereo not given),76.5%
18,CCCCCCCCCCCCSC1=CC(=O)C=CC1=O,71.5%
19,Cc1nc(NN)c([N+](=O)[O-])c(NN)n1,73.5%
20,Cc1c(C)n(CC(O)CNC2CCCCC2C)c2ccccc12 (stereo not given),1.95% (active)
